# Source: PubChem
# TRAIL sens C8 = viability loss with TRAIL in NB7+C8 cells, primary screen, TRAIL sensitizer project, cell-based, ATPlite luminescence | 360,000 tested, 1% active | inhibition (viability loss, TRAIL sensitization), % at 10 µM;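 active = compounds causing at least 50% loss of cell viability in the single-dose screen, relative to plate controls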
# PPC-1+TRAIL kill = compounds killing PPC-1 cancer cells with TRAIL present, primary screen, TRAIL potentiator project, ATPLite luminescence, uHTS | PPC-1 cells + TRAIL, ATPLite viability luminescence | cell killing (% activity), % at 4 µM or 5 µM | 220,000 tested, 0.41% active | AID 1443, 2008;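 active = cell killing above 50% in the first pass at 4 µM, then a duplicate retest at 5 µM averaging 50% or more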;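 also: plate controls were cells with TRAIL plus DMSO for no effect and medium-only wells lacking cells for full effect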
# STAT1 blocker = STAT1 signaling inhibitors, primary screen, cell-based, HTS, luciferase reporter; NIH 3T3 STAT1-luciferase reporter, IFN-gamma, luminescence; inhibition, % at 5.5 µM; 200,000 tested, 0.35% active;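 active = inhibition above a set limit, the mean inhibition across all tested compounds plus 3 SD, cut at about 34% in these data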;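 also: 0% = IFN-gamma with DMSO and 100% = IFN-gamma with 300 µM nifuroxazide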
# STAT3 inh = IL-6 driven STAT3 reporter inhibitors, primary screen, U3A cells, luciferase, luminescence, MLSCN library | inhibition, % at 5.5 µM | IL-6 STAT3-luciferase reporter; host cell line lacks STAT1 | 190,000 tested, 0.89% active;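 active = inhibition above the mean inhibition across all screened compounds plus 3 SD, cut at about 44% in these data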;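 also: 0% = DMSO only wells and 100% = 100 µM nifuroxazide control wells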
# HSP90 refold inh = HSP90 inhibitors, primary screen, cell lysate, luminescence | Heat shock protein HSP 90 (rabbit reticulocyte lysate; luciferase refolding) | Rabbit reticulocyte lysate, luciferase refolding luminescence, 3 h | inhibition, % at 5.6 µM | 290,000 tested, 0.91% active | AID 1789, 2009;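 active = inhibition above the screen-wide mean plus 3 SD, computed separately per campaign, cut at about 16% in these data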;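 also: 0% = DMSO wells and 100% = 60 µM geldanamycin wells; inhibitors lower the luminescence because luciferase stays unfolded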
# HSF1 inhib = HSF1 inhibitors in luciferase reporter cells, primary screen, cell-based, NIH3T3, luminescence; activity change, negative = inhibition, % at 7.5 µM (by protocol); 300,000 tested, 0.77% active; NIH3T3-HGL HSE-luciferase, MG132-induced, luminescence 8 h; stronger effect = lower value;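 active = more than half of replicate wells show activity change below -50%, luminescence cut by over half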;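 also: luciferase reports HSF-1 transcriptional activity via heat shock element; 0% = median of DMSO wells and -100% = zero luminescence signal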
# PPC-1 tox = cytotoxicity in PPC-1 cells, confirmation, cytotoxicity control for TRAIL apoptosis potentiator project, cell-based, ATP content luminescence. shares compounds with PPC-1+TRAIL kill. PPC-1 viability, ATPlite luminescence, overnight. cytotoxicity, % at 5 µM. 1,200 tested, 50% active;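 active = reconfirmed compounds whose average cytotoxicity reaches 50% or more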;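 also: 0% = DMSO-treated cells and 100% = wells holding medium but no cells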
# HSP90 inh confirm = HSP90 inhibitors, confirmation, cell lysate, luminescence | AID 1846, 2009 | shares compounds with HSP90 refold inh | inhibition, % at 5.9 µM | 2,300 tested, 64% active | rabbit reticulocyte lysate, luciferase refolding luminescence, 3 h; in the data active = inhibition above about 18%;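 also: 0% = vehicle wells and 100% = reference inhibitor wells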
# FLuc counter = firefly luciferase inhibitors, HSP90 counter-screen, confirmation, artefact control for HSP90 inhibitor project, biochemical, luminescence, triplicate | shares compounds with HSP90 refold inh | purified native firefly luciferase | inhibition, % at 5.9 µM | 2,300 tested, 48% active | AID 1847, 2009;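 active = inhibition above the mean inhibition of all tested sample wells plus 3 SD, cut at about 10% in these data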;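 also: 0% = DMSO with luciferase and 100% = wells lacking luciferase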
# Target sequence (P08659 whole entry, looked up): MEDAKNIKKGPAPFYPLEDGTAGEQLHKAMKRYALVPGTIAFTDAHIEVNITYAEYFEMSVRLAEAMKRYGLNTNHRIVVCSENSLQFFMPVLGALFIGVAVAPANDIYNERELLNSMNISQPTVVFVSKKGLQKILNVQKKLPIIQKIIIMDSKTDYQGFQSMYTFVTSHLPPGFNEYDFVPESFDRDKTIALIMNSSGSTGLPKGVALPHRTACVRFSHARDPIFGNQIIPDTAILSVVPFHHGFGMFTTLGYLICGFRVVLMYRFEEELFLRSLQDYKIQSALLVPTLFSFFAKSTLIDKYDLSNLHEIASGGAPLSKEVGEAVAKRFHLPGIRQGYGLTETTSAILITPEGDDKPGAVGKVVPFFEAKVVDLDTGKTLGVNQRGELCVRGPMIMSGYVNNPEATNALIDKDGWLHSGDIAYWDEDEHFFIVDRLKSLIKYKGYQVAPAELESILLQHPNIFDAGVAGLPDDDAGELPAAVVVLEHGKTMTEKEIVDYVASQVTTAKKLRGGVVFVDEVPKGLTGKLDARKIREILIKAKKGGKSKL
# * = called active by the depositor; ? = inconclusive; · = no result shown. Most compounds without a hit are left out; they make up all but 2.4% or so of the library.
SMILES,TRAIL sens C8,PPC-1+TRAIL kill,STAT1 blocker,STAT3 inh,HSP90 refold inh,HSF1 inhib,HSP90 inh confirm,FLuc counter,others
CN(C)c1ccc(/C=C2\SC(=O)N(CCc3nnc(N)s3)C2=O)cc1,81*,65*,·,·,37*,-45,85*,82*,PPC-1 tox=68*
O=C(O)CSCC(=O)Nc1ccc(C2CCCCC2)cc1,2,22,52*,93*,52*,-78*,57*,-14,
N#Cc1cc2c(nc1SCc1nc3ccccc3[nH]1)CCC2,·,35,-30,15,15,-47,·,·,PPC-1 tox=30
CC(C)(C)c1ccc(/C=N/Nc2nncn2N)cc1,-7,·,·,·,-3,17,·,·,
O=C1CCC(=O)N1c1ccc(-c2nc3ccccc3s2)cc1,78*,31,68*,86*,46*,-72*,74*,66*,
COc1cc(C(=O)NCCc2ccc(S(=O)(=O)N3CCCC3)cc2)cc(OC)c1OC,-11,5,3,0,-1,0,·,·,PPC-1 tox=5
Cc1cnc(NC(=O)c2cc3c(s2)CCCC3)s1,92*,72*,42*,74*,43*,-9,66*,64*,PPC-1 tox=70*
Nc1cc(-c2cccc([N+](=O)[O-])c2)[nH]n1,-3,7,5,-8,-1,5,·,·,
Cc1nn(-c2ccc(C(=O)O)cc2)c(N)c1-c1ccccc1,21,19,-66,-9,21*,-22,48*,-1,
COc1ccc(-c2c(C)nn(-c3ccccc3)c2N)cc1,14,15,-20,-12,1,17,·,·,
COc1cc(/C=N/Nc2ccc(Cl)c(C(=O)O)c2)ccc1OC(=O)c1ccccc1F,-20,·,·,·,54*,-2,80*,-28,
CN(C)CCCn1c(N)c(C#N)c2nc3ccccc3nc21,-21,12,·,·,47*,2,-7,-10,
CN(C)CCSc1nc2cc(S(=O)(=O)N3CCCCC3)ccc2o1,1,·,·,·,·,·,·,·,
CC1(C(=O)NCc2ccccc2)CSCC(=O)N1CCOc1ccccc1 (stereo not given),-3,·,·,·,·,·,·,·,
CCOC(=O)c1cn[nH]c1NC(=S)Nc1ccc(OC)cc1,67*,60*,·,·,65*,-54*,65*,62*,PPC-1 tox=59*
Clc1ccc(/C=C/c2nc3ccccc3[nH]2)c(Cl)c1,87*,94*,68*,87*,44*,-29,77*,72*,PPC-1 tox=95*
C[C@@H]1CN([C@H](C)CO)C(=O)CCCn2cc(nn2)CO[C@H]1CN(C)C(=O)c1ccncc1,-12,·,·,·,·,·,·,·,
CCNc1nc(N2CCCC2)nc(N2CCCC2)n1,7,0,16,-14,1,9,·,·,
CCc1nc2ccc(C(=O)NCCN3CCNC3=O)cn2c1N(CC)CCOC,-13,·,·,·,·,·,·,·,
COc1ccc(/C=C/C(=O)Nc2ccccc2C(=O)O)cc1OC,29,24,-25,27,72*,-56*,55*,52*,
O=C(/C=C/Nc1ccccc1Br)c1ccccn1,93*,92*,94*,109*,87*,-61*,98*,94*,PPC-1 tox=93*
CCCCNC(=O)c1nc(C2CCN(S(=O)(=O)c3ccc(OC(F)(F)F)cc3)CC2)oc1-c1ccccc1,11,·,·,·,·,·,·,·,
CCc1ccc(/C=C2\SC(=S)N(CCCC(=O)Nc3ccccn3)C2=O)cc1,63*,7,23,14,28*,?,32*,-16,
Cc1cc(C(=O)Nc2ccc(Cl)cc2)c(C)n1-c1ccccc1,83*,83*,·,·,81*,-90*,81*,80*,PPC-1 tox=79*
Cc1ccc(Nc2nc(CSc3nnc(-c4ccccc4C)n3C)cs2)cc1,38,23,-5,-5,-4,-7,·,·,
SMILES,TRAIL sens C8,PPC-1+TRAIL kill,STAT1 blocker,STAT3 inh,HSP90 refold inh,HSF1 inhib,HSP90 inh confirm,FLuc counter,others
CC(C)NC(=O)CN1C(=O)c2ccccc2S1(=O)=O,-10,7,-3,4,0,-3,·,·,
CCOC(=O)C1=C(C)N(CCCC(=O)O)C(=O)NC1c1ccc([N+](=O)[O-])cc1 (stereo not given),8,10,7,-6,0,-1,·,·,PPC-1 tox=6
CCOC(=O)N1CCN(C(=O)c2ccc3nc(N4CCC(C)CC4)sc3c2)CC1,-4,20,-10,10,14,-8,·,·,
NC1=NC(=O)C(=Cc2ccccc2)S1,2,·,·,·,·,-12,·,·,
Cc1csc(NC(=O)c2ccc(N3CCCC3=O)cc2)n1,71*,56*,65*,89*,42*,-26,77*,68*,PPC-1 tox=53*
c1ccc2nc(-c3ccc(N4CCOCC4)cc3)ccc2c1,73*,73*,68*,99*,27*,-24,80*,71*,PPC-1 tox=77*
Cc1[nH]c2ccccc2c1/C=N/Nc1cccc(C(=O)O)c1,1,-19,·,·,54*,-36,54*,41*,
Cc1ccc(CSCC(Nc2ccc(C(=O)O)cc2[N+](=O)[O-])C(=O)O)cc1 (stereo not given),-22,-2,0,4,25*,-15,-3,-5,
COc1cc(-c2cnc3c(NC=O)cc(-c4ccccc4Cl)cn23)cc(OC)c1OC,-14,·,·,·,·,·,·,·,
COc1cc(N=Nc2c(O)c3ccccc3[nH]c2=O)c(OC)cc1N=Nc1ccccc1,-3,-23,·,·,11,-1,2,-14,
CNS(=O)(=O)c1ccc(CNC[C@H]2O[C@@H](n3cnc4c(=O)[nH]c(N)nc43)[C@H](O)[C@@H]2O)cc1,-3,·,·,·,·,·,·,·,
Cc1cc(-n2[nH]c(C)c(C)c2=O)nc(-c2ccccc2O)n1,13,12,2,11,3,0,·,·,PPC-1 tox=8
Nc1nc(CSCc2ccccc2)nc(N2CCOCC2)n1,2,-1,-22,-17,-3,1,·,·,PPC-1 tox=4
COc1ccc(N(C(C)C(=O)NC2CCCCCC2)S(C)(=O)=O)cc1 (stereo not given),4,0,-8,4,-1,3,·,·,PPC-1 tox=-1
Nc1nc2ccccc2cc1C(=O)NCCCCc1ccccc1,6,·,·,·,·,·,·,·,
COc1cc(C(=O)N/N=C/c2ccc(OC(=O)c3ccccc3Cl)c(OC)c2)ccc1O,19,·,·,·,-3,-6,·,·,
CCOc1ccccc1Nc1nc(-c2sc(NC(=O)c3ccccc3)nc2C)cs1,·,37,2,12,46*,-12,25*,-6,
Cc1ccc(-c2nc(N/N=C/c3ccncc3)c3ccccc3n2)cc1,92*,98*,78*,90*,47*,32,80*,56*,PPC-1 tox=98*
